From PubChem BioAssay (NCATS) come the findings set out here.

“And” between values parts separate entries of the source, which are not always exact repeats. Equal entries are not always repeated. Results filed as inconclusive are left out. The source made the active and inactive calls. Unless noted, calls follow the shape of the dose curve; as a rule, active = well fitted curve in the direction sought with a large enough effect; inconclusive = small, poorly fitted or top-dose-only effect, or another doubt; inactive = no such curve, though single readings can be large; an effect the other way counts as inactive or inconclusive.

Assay [1] in a line: Primary qHTS for inhibitors of nuclear receptor binding SET domain protein 2 (NSD2) in an isogenic RCH-ACV NSD2 p.E1099K mutant (9B) (AID 1645876). Also: nearly all actives have a fitted effect of over 70% in size. Also: potency is read from the fitted curve at half-maximal effect. On the technique in general: In qHTS, concentration-response curves come from the screen itself.
The nature of assay [2]: Primary qHTS for inhibitors of nuclear receptor binding SET domain protein 2 (NSD2) in an RCH-ACV wild type WT cells (2C) (AID 1645877). Also: nearly all actives have a fitted effect of over 70% in size. Also: potency is read from the fitted curve at half-maximal effect.
For assay [3], the target named is Catechol O-methyltransferase (Homo sapiens) (UniProt P21964). Nature of the assay: Confirmatory Screen for Target Class Profiling of Small Molecule Inhibitors of Methyltransferases (AID 1745852; calls by dose curve; also: potency is read from the fitted curve at half-maximal effect; as to activity change, negative = inhibition: % is scaled to controls: 0 for no effect and ±100 for the full control effect). The conditions noted are these: MTase-Glo luminescence, SAH detection, recombinant enzyme; measured here: COMT max response; stronger effect = lower value.
Assay [4] addresses Guanidinoacetate N-methyltransferase (Homo sapiens) (UniProt Q14353). The assay is described as above. The note with it: MTase-Glo luminescence, SAH detection, recombinant enzyme; activity change, negative = inhibition: at 57.3 µM (top of the series).
Assay [5] deals with Rap guanine nucleotide exchange factor 3 (Homo sapiens) (UniProt O95398). Put plainly: Confirmatory qHTS for antagonist of cAMP-regulated guanine nucleotide exchange factor 3 (EPAC1) (AID 1645880).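 Also: plate controls were DMSO only for no effect and full effect of the ATA control for full effect; nearly all actives have a fitted effect of over 55% in size.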 Summed up: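 Released BODIPY-GDP fluoresces less than Rap1-bound BODIPY-GDP; the signal is followed at 480/540 nm at 5-min intervals over 30 min, after 5 min at room temperature. Reactions contain 100 nM EPAC1, 250 nM RAP1B-BODIPY-GDP and 50 uM GDP; results are normalized to ATA and DMSO.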

Assay [6] shares this target. Nature of the assay: Confirmatory qHTS for agonist of cAMP-regulated guanine nucleotide exchange factor 3 (EPAC1) (AID 1645881).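 Also: EPAC1 catalysed release of BODIPY-GDP from Rap1B seen as fluorescence loss; 100% = effect of cAMP agonist control; nearly all actives have a fitted effect of over 75% in size.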
The target of assay [7] is Rap guanine nucleotide exchange factor 4 (Homo sapiens) (UniProt Q8WZA2). Put plainly: Confirmatory qHTS for agonist of cAMP-regulated guanine nucleotide exchange factor 4 (EPAC2) (AID 1645884).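 Also: nucleotide exchange releases bodipy-GDP from Rap1 and this lowers its fluorescence; % is scaled to controls: 0 for no effect and ±100 for the full control effect; nearly all actives have a fitted effect of over 65% in size.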
The target in assay [8] is Rap guanine nucleotide exchange factor 3 (Homo sapiens) (UniProt O95398). Put plainly: Counterscreen qHTS for antagonist of cAMP-regulated guanine nucleotide exchange factor 3 (EPAC1) (AID 1645888). Also: % of control where 0% means no effect. Summed up: (§1)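 Measured: fluorescence of BODIPY-GDP bound to Rap1B, which falls as exchange proceeds. Conditions include 50 uM competing GDP, 5 and 30 min reads, and a later cAMP challenge for antagonist detection.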
A general note: A counterscreen serves to expose hits that act by an unwanted route or on another target.

Assay [9] has the same target. Put plainly: Counterscreen qHTS for agonist of cAMP-regulated guanine nucleotide exchange factor 3 (EPAC1) (AID 1645889). Also: % of control where 0% means no effect; nearly all actives have a fitted effect of over 40% in size. Summed up: as §1
The target in assay [10] is Rap guanine nucleotide exchange factor 4 (Homo sapiens) (UniProt Q8WZA2). Put plainly: Confirmatory qHTS for antagonist of cAMP-regulated guanine nucleotide exchange factor 4 (EPAC2) (AID 1645885). Also: nearly all actives have a fitted effect of over 25% in size. Also: potency is read from the fitted curve at half-maximal effect. As to activity change, negative = inhibition: % is scaled to controls: 0 for no effect and ±100 for the full control effect.

Chain of Rap guanine nucleotide exchange factor 3 (Homo sapiens) (O95398 whole entry, looked up): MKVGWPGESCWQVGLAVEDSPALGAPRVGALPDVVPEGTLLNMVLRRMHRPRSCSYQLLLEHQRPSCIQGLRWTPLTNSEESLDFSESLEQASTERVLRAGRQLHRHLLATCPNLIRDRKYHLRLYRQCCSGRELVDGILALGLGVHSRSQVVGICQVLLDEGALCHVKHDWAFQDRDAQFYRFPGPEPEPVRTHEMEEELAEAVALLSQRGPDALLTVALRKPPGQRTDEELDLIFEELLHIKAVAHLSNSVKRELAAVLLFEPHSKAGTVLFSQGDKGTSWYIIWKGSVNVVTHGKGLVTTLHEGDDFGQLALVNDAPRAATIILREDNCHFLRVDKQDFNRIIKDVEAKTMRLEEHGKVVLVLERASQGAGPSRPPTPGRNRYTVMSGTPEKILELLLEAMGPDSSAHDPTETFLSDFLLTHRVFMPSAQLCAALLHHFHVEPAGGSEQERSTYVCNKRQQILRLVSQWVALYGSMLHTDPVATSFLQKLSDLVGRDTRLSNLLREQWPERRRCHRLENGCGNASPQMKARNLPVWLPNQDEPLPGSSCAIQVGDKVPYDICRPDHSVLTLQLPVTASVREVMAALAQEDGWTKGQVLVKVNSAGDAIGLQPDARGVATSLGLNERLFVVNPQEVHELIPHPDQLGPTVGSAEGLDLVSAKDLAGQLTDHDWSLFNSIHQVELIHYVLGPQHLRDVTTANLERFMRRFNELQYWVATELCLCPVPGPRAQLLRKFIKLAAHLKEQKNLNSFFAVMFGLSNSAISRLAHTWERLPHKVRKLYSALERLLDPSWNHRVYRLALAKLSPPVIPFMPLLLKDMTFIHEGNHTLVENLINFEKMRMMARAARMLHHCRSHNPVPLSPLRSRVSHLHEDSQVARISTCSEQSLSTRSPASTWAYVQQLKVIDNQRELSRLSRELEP
Chain of Catechol O-methyltransferase (Homo sapiens) (P21964 whole entry, looked up): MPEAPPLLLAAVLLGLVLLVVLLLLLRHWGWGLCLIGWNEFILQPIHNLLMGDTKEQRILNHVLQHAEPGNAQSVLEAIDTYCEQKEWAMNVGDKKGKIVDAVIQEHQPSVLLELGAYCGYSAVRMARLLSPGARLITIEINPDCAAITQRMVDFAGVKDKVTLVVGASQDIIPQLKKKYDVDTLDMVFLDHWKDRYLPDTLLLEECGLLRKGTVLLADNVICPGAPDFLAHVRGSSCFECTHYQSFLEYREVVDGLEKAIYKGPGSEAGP
Chain of Rap guanine nucleotide exchange factor 4 (Homo sapiens) (Q8WZA2 whole entry, looked up): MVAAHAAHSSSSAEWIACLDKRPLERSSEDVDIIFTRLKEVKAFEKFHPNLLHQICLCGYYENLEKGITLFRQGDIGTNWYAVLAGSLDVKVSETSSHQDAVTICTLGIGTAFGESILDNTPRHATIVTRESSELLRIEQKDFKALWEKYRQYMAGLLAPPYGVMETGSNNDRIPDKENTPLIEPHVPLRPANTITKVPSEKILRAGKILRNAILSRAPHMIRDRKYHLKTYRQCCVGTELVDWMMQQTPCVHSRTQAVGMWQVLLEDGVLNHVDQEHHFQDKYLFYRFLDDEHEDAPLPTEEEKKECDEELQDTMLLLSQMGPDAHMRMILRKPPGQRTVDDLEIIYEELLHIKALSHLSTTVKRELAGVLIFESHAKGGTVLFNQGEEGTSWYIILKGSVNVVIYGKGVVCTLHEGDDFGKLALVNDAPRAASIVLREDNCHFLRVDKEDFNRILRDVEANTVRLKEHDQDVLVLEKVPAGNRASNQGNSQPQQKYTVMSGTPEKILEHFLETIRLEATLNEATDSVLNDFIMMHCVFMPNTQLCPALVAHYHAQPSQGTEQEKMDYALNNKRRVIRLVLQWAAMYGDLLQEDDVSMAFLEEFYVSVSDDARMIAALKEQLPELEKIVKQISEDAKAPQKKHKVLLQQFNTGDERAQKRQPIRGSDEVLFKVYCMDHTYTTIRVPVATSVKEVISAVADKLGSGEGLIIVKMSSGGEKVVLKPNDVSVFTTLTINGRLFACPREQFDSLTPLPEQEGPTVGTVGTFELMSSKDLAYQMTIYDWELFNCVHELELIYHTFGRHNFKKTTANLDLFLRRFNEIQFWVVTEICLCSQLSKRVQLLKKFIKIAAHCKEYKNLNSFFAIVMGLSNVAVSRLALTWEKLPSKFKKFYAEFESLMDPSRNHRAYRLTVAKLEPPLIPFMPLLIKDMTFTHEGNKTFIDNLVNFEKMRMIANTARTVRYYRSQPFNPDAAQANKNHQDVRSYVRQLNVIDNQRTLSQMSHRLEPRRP

As for `O=S(=O)(O)C(F)(F)C(F)(F)C(F)(F)C(F)(F)F`, the Potency entry in [1] and in [2] was “inactive” each time.

Consider `COc1cc([C@@H]2c3cc4c(cc3[C@@H](O)C3COC(=O)C32)OCO4)cc(OC)c1O` (some centres undefined), for which the Potency in assay [1] was 417 nM (active); in [2], 0.372 µM (active).

Turning to `Cn1cnc(CCN)c1`, the activity in [3] is 2.37%. Besides, the activity change, negative = inhibition in assay [4] is 1.75%.

Turning to `CNCCc1ccc(O)c(O)c1`, the activity in [3] worked out at 109%. Besides, the activity change, negative = inhibition in assay [4] was found to be 3.55%.

As for `COC1=C[C@@H]2[C@@H]3Cc4ccc(OC)c(O)c4[C@]2(CCN3C)CC1=O`, the Potency entry in [1] and in assay [2] was “inactive” in each case.

As for `CCCCCCCCCCCCCCCC[N+](C)(C)C`, the Potency in [1] is 422 nM (active); in [2] it was 0.596 µM (active).

As to `Cc1[nH]nc2ccc(-c3cncc(OC[C@@H](N)Cc4c[nH]c5ccccc45)c3)cc12`, the Potency in assay [1] is 145 nM (active) and 235 nM (active); in assay [2], 81.7 nM (active) and 132 nM (active); in [4] it was 30.4 µM (active). Also, the activity in assay [3] was -31.1%.

Take `NC1CCc2cc(O)c(O)cc2C1` (centres undefined): in [3], the activity came to 149%. In addition, the activity change, negative = inhibition in assay [4] was 0.293%.

Regarding `CC(C)(C)NC[C@H](O)c1ccc(O)cc1Cl`, the Potency entry in [1] and in [2] was “inactive” throughout.

As to `CC(=O)Nc1ccc(OC[C@](C)(O)C(=O)Nc2ccc([N+](=O)[O-])c(C(F)(F)F)c2)cc1`, in assay [2], the Potency result is “inactive”.

For the compound `Nc1ccc(Sc2ccc(N)cc2)cc1`, the Potency in assay [2] was 34.4 µM (active).

Consider `O=[N+]([O-])c1cc([N+](=O)[O-])c2ccccc2c1`, for which the Potency entry in assay [1] and in assay [2] was “inactive” throughout.

Regarding `C[C@@H](N)Cc1cnc[nH]1`, in [3], the activity is -4.66%. For the same compound, in [4], the activity change, negative = inhibition was -1.84%.

Consider `S=C(NC1CCCCC1)N1CCC(c2cnc[nH]2)CC1`, for which the Potency entry in assay [1] and in assay [2] was “inactive” in each case.

Take `CCc1c(C(=O)C(N)=O)c2c(OCC(=O)O)cccc2n1Cc1ccccc1`: the Potency result in [1] and in assay [2] was “inactive” throughout.

As to `CCCCOC(=O)c1ccccc1C(=O)OCc1ccccc1`, the outcome in assay [5], in assay [6], in [8] and in assay [9] was “inactive” throughout. In addition, the activation in [7] is 4.15% [at 17.1 µM] (inactive).

For the compound `CCCN(CCC)[C@@H]1CCc2ccc(O)cc2C1`, the activity in [3] is 3.68%. In addition, in assay [4], the activity change, negative = inhibition came out at 1.97%.

For the compound `NCCc1c[nH]c2ccccc12`, the activity in [3] is -4.15%. The activity change, negative = inhibition in [4] was determined as 2.74%.

`CN1CCN(c2ccc([N+](=O)[O-])c3no[n+]([O-])c23)CC1`: the Potency in assay [2] was 20.9 µM (active).

On to `CCCN(CCC)c1c([N+](=O)[O-])cc(S(N)(=O)=O)cc1[N+](=O)[O-]`, for which the Potency in assay [1] is 9690 nM (active); in assay [2], 12.2 µM (active); in [10], 89.7 µM (active). For the same compound, the outcome in assay [6] and in assay [7] was “inactive” throughout.

On to `Cc1c(C(=O)Nc2cccc(C(F)(F)F)c2)cc(-c2ccccc2)n1CCCN1CCOCC1`, for which the Potency was 20900 nM (active) in assay [1] and 23.5 µM (active) in assay [2].

For `CN(C)[C@@H]1C(=O)C(C(N)=O)=C(O)[C@@]2(O)C(=O)C3=C(O)c4c(O)cccc4[C@@](C)(O)[C@H]3[C@H](O)[C@@H]12`, the Potency entry in [2] and in [10] was “inactive” each time. Also, the outcome in [6] and in [7] was “inactive” throughout.

Regarding `O=C(Nc1ccncc1)C(=O)c1cn(Cc2ccc(Cl)cc2)c2ccccc12`, the Potency is 263 nM (active) in [1] and 0.235 µM (active) in assay [2].

For the compound `O=S(=O)(c1ccc(Cl)cc1)c1ccc(Cl)cc1`, the Potency result in assay [1] and in assay [2] was “inactive” in each case.

Consider `CC1=NN=C(c2ccc(N)cc2)c2cc3c(cc2C1)OCO3`, for which the outcome in assay [5], in [6] and in assay [7] was “inactive” in each case. The Potency result in assay [10] is “inactive”.

On to `O=S(=O)(CC1CS1)c1ccc(Oc2ccccc2)cc1` (centres undefined), for which the values for the Potency in assay [1] and in assay [2] were 8330 nM (active) and 5.25 µM (active), respectively.

`CC1=C(C(=O)O)N2C(=O)[C@@H](N)[C@H]2SC1`: the Potency result in [1] and in assay [2] was “inactive” throughout.

For the compound `NC1CC1c1ccccc1` (centres undefined), the activity in assay [3] amounted to 4.07%. In [4], the activity change, negative = inhibition amounted to 2.15%.

As for `CNCCc1c[nH]c2ccc(O)cc12`, the activity in [3] came out at 2.02%. For the same compound, the activity change, negative = inhibition in [4] came out at 1.54%.

Regarding `CCOC(=O)Nc1ccc(NCc2ccc(F)cc2)cc1N`, the Potency entry in [2] was “inactive”.

Take `COCCOCCO`: the Potency entry in [2] was “inactive”.
